Consider 40 compounds from PubChem BioAssay (NCI).

This is part of a sample that, as a whole, favours compounds with a hit. Of some 83,000 tested, about 20% had one in any assay.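 Testing used 96-well plates and a 48-hour single-concentration exposure. Example: -40 means 40% of the starting cells died.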 Values without a mark were called inactive. The source made the active and inactive calls. Rule for the calls: active = growth percent below 10; inactive = the rest.

The test concerns MDA-MB-468 breast. Put plainly: NCI-60 one-dose screen, 48 h (100 = growth as untreated, 0 = no growth, -100 = all killed). Particulars: 10 µM unless noted.
Turning to `CC(C)(N)COS(=O)(=O)O`, the growth is 107%. `Clc1ccc(Cc2nnc3sc(-c4cccnc4)nn23)cc1`: the growth was 94.2%. On to `O=S(=O)(NCCCNc1nccc(-c2[nH]c(-c3ccccc3)nc2-c2ccc(Cl)c(O)c2)n1)c1cccc(F)c1`, for which the growth was 50.9%. Under `N=C(N)c1ccc(-c2ccc(-c3ccc(Cl)c(Cl)c3)o2)cc1` stands -70.3% (active). Turning to `Brc1cccc(-c2cc(-c3ccc4c(c3)OCCO4)[nH]n2)c1`, the growth was 2.79% [25 µM] (active). Take `Cc1cnc(-c2ccc(-c3ccc(NC(=O)Nc4c(F)cc(F)cc4F)cc3F)c3c2C(=O)NC3)[nH]1`: the growth was 39.6%. The value for `O=C(Nc1ccc(-n2cc(-c3ccncc3)c(-c3ccc(O)c(Cl)c3)n2)cc1)c1cc(Cl)cc(Cl)c1` was 50.6%; that for `O=C1c2cc([N+](=O)[O-])ccc2-c2cc(Cl)c(NC(=O)C(F)(F)F)cc21` was -17.9% (active). The value for `O=C1c2c(c3c4ccc(Br)cc4oc3c3[nH]c4ccccc4c23)C(=O)N1CCO` was 46.5%. The value for `Cc1cc(=O)oc2cc(OCCCOc3ccc(/C=C/C(=O)Nc4ccc(Br)cc4)cc3)ccc12` was 75.9%; that for `CCN1/C(=C/C=C/C=C/c2sc3ccccc3[n+]2CC)Sc2ccccc21` was -81% (active). `CC(=O)Nc1ccc(O)c(C)c1`: the growth is 111%. Under `O=C(Cc1ccc(/C=C/C(=O)c2ncc[nH]2)cc1)Nc1ccc(F)cc1` stands 4.59% (active); under `Nc1c(C(=O)Nc2ccccn2)sc2nc3c(cc12)C(O)CCC3` (stereo not given), 15%. With `Cc1cc(C)c2c(c1)N1OC(C2)C[C@H]1/C=C/c1ccccc1` (stereo not given in full), the growth was 92.4%. For the compound `C=C(C)[C@@H]1CC[C@]2(C(=O)OCCOCCOCC[P+](c3ccccc3)(c3ccccc3)c3ccccc3)CC[C@]3(C)[C@H](CC[C@@H]4[C@@]5(C)CC[C@H](C)C(C)(C)[C@@H]5CC[C@]43C)[C@@H]12`, the growth was -67.6% (active). `CCNC(=O)Oc1ccc(/C(=C(\C)c2ccccc2)c2ccc(OCCN(CC)CC)cc2)cc1`: the growth was 79.3%.

Take `NC(=NCCCOc1ccc(Cl)cc1)Nc1ccc(C(F)(F)F)cc1`: the growth was -8.47% (active).

As to `CCOC(=O)Nc1ccc(-c2nc(-c3cccc(O)c3)c(-c3ccnc(Br)c3)[nH]2)cc1`, the growth is 10.7%. Under `COc1nc2c(cc1S(=O)(=O)c1ccccc1)CCc1c-2cnn1-c1ccc(Cl)cc1` stands 87.6%; under `COc1ccc(Nc2nn3c(-c4ccccc4)cc(-c4ccccc4)nc3c2C(N)=O)c(OC)c1`, 43.5%; under `CC(=O)O[C@@H]1C[C@]2(C)[C@H]3[C@H](O)C[C@@H]4C5=CC(C)(C)CC[C@]5(C)CC[C@@]4(C)[C@]3(C)CC[C@H]2C(C)(C)[C@H]1O`, 116%. The value for `COc1cc(NCCCN(CC(C)C)C2CCCC2)c2ncccc2c1` was 15.7%; that for `NS(=O)(=O)c1ccc(Nc2nc(Nc3ccccc3)nc(-n3nc(-c4ccccc4)cc3-c3ccccc3)n2)cc1` was 11.7%. Under `NC(=S)N/N=C(\c1ccc(Cl)cc1)C1CC1` stands 18.5%; under `Cc1ccc(CS/C(=C\c2ccc([N+](=O)[O-])cc2)C(=O)c2ccc(F)cc2)cc1`, 81.1%; under `CC(=O)Nc1ccc(/C=C/C(=O)c2ccccc2)cc1`, 52%. Regarding `O=C1C(Nc2ccc(Cl)cc2)=C(I)C(=O)c2ncccc21`, the growth is -72.3% (active).

As to `COc1cc(/C=C/C(=O)c2ccc(Cl)cc2)ccc1Oc1nc(NCCO)nc(N2CCOCC2)n1`, the growth was 91.5%. The value for `Cc1ccc(NC(=O)N[C@@H](Cc2cc(F)cc(F)c2)C(=O)N[C@@H]2C(=O)N3CCC[C@H]3C(=O)N3CCOC[C@H]3C(=O)N[C@@H](C)C(=O)N3C[C@H](C)C[C@H]3C(=O)O[C@H]2C)cc1` was 5.17% (active); that for `Nc1c(C(=O)c2ccc(Br)cc2)oc2nc(-c3cnccn3)cc(-c3cccs3)c12` was 99.4%. The value for `C=CC(=O)NCCOc1cccc(Nc2cc(NCCCNC(=O)C3CCC3)c(Br)cn2)c1` was -59.5% (active). For `C=C1C(=O)O[C@H]2[C@H]1CC/C(Cn1cc(CNCCc3c[nH]c4ccc(Cl)cc34)nn1)=C\CC[C@@]1(C)O[C@@H]21`, the growth was 19.6%.

In the case of `N#C/C(=C\c1ccc(C#N)cc1)C(=O)c1ccccc1`, the growth is 95.7%. For the compound `Cc1csc(Nc2nc(-c3ccc(Cl)cc3)nc(C(Cl)(Cl)Cl)n2)n1`, the growth is 9.54% (active). Regarding `CC(C)=CCc1cc2c(cc1O)C1=C(C(=O)C3=C(NCCS3(=O)=O)C1=O)C(C=C(C)C)O2` (stereo not given), the growth is -20.7% (active). Turning to `CCN(CC)CCS(=O)(=O)CCNc1ccnc2cc(Cl)ccc12`, the growth was -49.2% (active).

Consider `O=C1Nc2ccc(F)cc2/C1=C/c1nc(-c2ccc(F)cc2)n2ccccc12`, for which the growth is 113%. The value for `NCCNc1nc2ccccc2c2c(=O)c3cc(F)ccc3sc12` was 67.2%; that for `O=C(CSc1nc2ccc([N+](=O)[O-])cc2[nH]1)Nc1cccc([N+](=O)[O-])c1` was -1.47% (active).
